Consider 13 molecules from PubChem BioAssay (EPA / NIEHS).

SMILES strings stand for the structures. Where “and” joins values, the source holds several entries; their conditions need not be identical. Identical values can stand only once. Results filed as inconclusive are left out. The source holds several records for some structures; these can differ, active in one and inactive in another. Calls of active or inactive are those of the source. The calls were made as follows: active = hit-call score of the fitted dose curve at least 0.9, where 1 is the maximum; inconclusive = response in the unintended direction; inactive = score below 0.9.

As a reminder, the AC50 is the concentration giving half of the maximal activity seen.

Assay [1] addresses Peroxisome proliferator-activated receptor gamma (Homo sapiens) (UniProt P37231). In words: NVS_NR_hPPARg: NovaScreen (NVS) Nuclear Receptor Binding Assay for human Peroxisome Proliferator-activated Receptor gamma (PPARg) (AID 2283370). The method in brief:
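Cell-free binding to extracted PPARg protein, read by fluorescence polarization 2 h after dosing; loss of signal relative to DMSO baseline marks displacement. Primary screen in duplicate at 25 uM, actives retested in concentration series.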

Assay [2] addresses human Thyroid Receptor Alpha (TRa), THRA (gene 7067) (UniProt P10827). In words: NVS_NR_hTRa_Antagonist: NovaScreen (NVS) Nuclear Receptor Binding Assay for human Thyroid Receptor Alpha Antagonism (TRa) (AID 2283362). The method in brief: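 Cell-free binding assay on extracted receptor protein, read 1 h after chemical dosing by AlphaLISA chemiluminescence; loss of signal relative to DMSO baseline marks antagonism. Primary screen ran in duplicate at 25 uM, with concentration series for actives.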

Assay [3] deals with rat Androgen Receptor (AR), Ar (gene 24208) (UniProt P15207). In words: NVS_NR_rAR: NovaScreen (NVS) Nuclear Receptor Binding Assay for rat Androgen Receptor (AR) (AID 2283366). The method in brief:
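Actives from a duplicate single-concentration (25 uM) primary run went on to concentration series. Displacement of radioligand was counted by filtration and scintillation, 18 h post-dose, using prostate extracts from testosterone-pretreated rats, with DMSO as baseline.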

For assay [4], the target named is PGR (gene 5241) (UniProt P06401). In words: NVS_NR_hPR: NovaScreen (NVS) Nuclear Receptor Binding Assay for human Progestron Receptor (PR) (AID 2283360).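 Also: active means loss of bound radioligand signal versus DMSO baseline.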 The procedure, abridged: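 Cell-free radioligand binding using receptor protein extracted from T47D cells, read by scintillation counting 18 hours after dosing. Loss of signal relative to DMSO baseline indicates displacement; primary screen single concentration 25 uM in duplicate, actives followed in concentration series.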
Chain of PGR (gene 5241) (P06401 whole entry, looked up): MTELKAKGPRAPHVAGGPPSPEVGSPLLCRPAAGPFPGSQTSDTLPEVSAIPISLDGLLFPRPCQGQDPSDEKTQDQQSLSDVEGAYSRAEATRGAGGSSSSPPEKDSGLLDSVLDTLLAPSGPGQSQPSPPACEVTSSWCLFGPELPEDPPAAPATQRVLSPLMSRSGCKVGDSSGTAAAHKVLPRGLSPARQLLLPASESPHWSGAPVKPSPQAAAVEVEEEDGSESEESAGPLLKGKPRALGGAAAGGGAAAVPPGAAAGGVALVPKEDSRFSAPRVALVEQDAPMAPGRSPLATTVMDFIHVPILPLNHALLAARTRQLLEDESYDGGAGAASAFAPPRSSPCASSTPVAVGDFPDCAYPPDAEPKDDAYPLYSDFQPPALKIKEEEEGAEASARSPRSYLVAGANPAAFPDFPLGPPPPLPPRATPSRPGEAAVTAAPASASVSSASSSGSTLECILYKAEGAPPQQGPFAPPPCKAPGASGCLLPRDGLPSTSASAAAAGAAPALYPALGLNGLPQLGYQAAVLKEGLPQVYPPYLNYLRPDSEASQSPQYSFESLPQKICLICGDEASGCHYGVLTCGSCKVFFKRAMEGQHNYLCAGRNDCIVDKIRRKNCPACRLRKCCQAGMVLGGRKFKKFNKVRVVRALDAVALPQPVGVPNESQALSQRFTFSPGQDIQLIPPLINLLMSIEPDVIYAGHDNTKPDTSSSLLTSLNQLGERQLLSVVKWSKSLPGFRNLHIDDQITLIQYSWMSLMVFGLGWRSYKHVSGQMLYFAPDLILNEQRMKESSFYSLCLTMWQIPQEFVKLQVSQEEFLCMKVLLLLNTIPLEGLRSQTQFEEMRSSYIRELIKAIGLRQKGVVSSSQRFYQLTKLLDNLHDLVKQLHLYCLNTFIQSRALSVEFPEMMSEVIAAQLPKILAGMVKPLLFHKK

Assay [5] concerns the target guinea pig Sigma Receptor, Non-selective Binding, SIGMAR1 (gene 100135589) (UniProt Q60492). In words: NVS_OR_gSIGMA_NonSelective: NovaScreen (NVS) Nuclear Receptor Binding Assay for guinea pig Sigma Receptor, Non-selective Binding (AID 2283367). The method in brief: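 Test chemicals were screened in duplicate at 25 uM, then in concentration series if active, against radioligand binding to guinea pig brain membranes; filtration and scintillation counting at 1 h measured remaining bound ligand.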

For assay [6], the target named is human Adenosine Transporter (Adot), SLC29A1 (gene 2030) (UniProt Q99808). Nature of the assay: NVS_TR_hAdoT: NovaScreen (NVS) Transporter Assay for human Adenosine Transporter (Adot) (AID 2283368). The procedure, abridged: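 Binding displacement on U937 extracted protein, read 1 h post-dose by filtration and scintillation counting. Primary duplicate test at 25 uM, then singleton concentration series with 50 uM top; DMSO baseline.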
Chain of human Adenosine Transporter (Adot), SLC29A1 (gene 2030) (Q99808 whole entry, looked up): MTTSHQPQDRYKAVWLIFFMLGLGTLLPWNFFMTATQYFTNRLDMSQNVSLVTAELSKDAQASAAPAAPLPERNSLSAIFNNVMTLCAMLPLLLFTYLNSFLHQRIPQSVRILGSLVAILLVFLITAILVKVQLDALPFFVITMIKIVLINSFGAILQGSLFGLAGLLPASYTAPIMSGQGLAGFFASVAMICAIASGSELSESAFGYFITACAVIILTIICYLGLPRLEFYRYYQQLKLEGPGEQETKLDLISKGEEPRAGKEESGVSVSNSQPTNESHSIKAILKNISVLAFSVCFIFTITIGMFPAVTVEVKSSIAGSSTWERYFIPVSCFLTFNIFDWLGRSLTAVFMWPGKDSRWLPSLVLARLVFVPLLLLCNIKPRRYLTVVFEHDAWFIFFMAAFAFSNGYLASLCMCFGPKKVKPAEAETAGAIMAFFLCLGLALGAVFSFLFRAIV

The subject of assay [7] is guinea pig Dopamine Transporter (DAT), gene 100714898. Nature of the assay: NVS_TR_gDAT: NovaScreen (NVS) Transporter Assay for guinea pig Dopamine Transporter (DAT) (AID 2283369).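 Also: active compounds lower bound radioligand signal relative to DMSO.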 The method in brief:
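Guinea pig striatal membranes; radioligand displacement measured by filter-based scintillation counting 2 h after dosing. Initial duplicate screen at 25 uM, then concentration-response up to 50 uM for hits; loss of signal versus DMSO baseline.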

Assay [8] concerns the target Nuclear receptor subfamily 1 group I member 2 (Homo sapiens) (UniProt O75469). In words: NVS_NR_hPXR: NovaScreen (NVS) Nuclear Receptor Binding Assay for human Pregnane X Receptor (PXR) (AID 2283365).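 Also: a drop in FRET signal versus DMSO baseline means the compound binds.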 The method in brief: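 Cell-free binding assay with extracted human PXR protein, read by TR-FRET 2 h after dosing; loss of signal relative to DMSO baseline indicates binding. Primary screen at 25 uM in duplicate, actives retested in concentration series.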

Assay [9] has as its target human Peroxisome Proliferator-activated Receptor alpha (PPARa), PPARA (gene 5465) (UniProt Q07869). Nature of the assay: NVS_NR_hPPARa: NovaScreen (NVS) Nuclear Receptor Binding Assay for human Peroxisome Proliferator-activated Receptor alpha (PPARa) (AID 2283359).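 Also: activity means loss of TR-FRET signal versus DMSO baseline.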 The method in brief:
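One-hour incubation, cell-free extracted protein, TR-FRET binding readout; signal loss vs DMSO scored. Screen: 25 uM duplicates, confirmatory dose series for actives.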

Chain of human Thyroid Receptor Alpha (TRa), THRA (gene 7067) (P10827 whole entry, looked up): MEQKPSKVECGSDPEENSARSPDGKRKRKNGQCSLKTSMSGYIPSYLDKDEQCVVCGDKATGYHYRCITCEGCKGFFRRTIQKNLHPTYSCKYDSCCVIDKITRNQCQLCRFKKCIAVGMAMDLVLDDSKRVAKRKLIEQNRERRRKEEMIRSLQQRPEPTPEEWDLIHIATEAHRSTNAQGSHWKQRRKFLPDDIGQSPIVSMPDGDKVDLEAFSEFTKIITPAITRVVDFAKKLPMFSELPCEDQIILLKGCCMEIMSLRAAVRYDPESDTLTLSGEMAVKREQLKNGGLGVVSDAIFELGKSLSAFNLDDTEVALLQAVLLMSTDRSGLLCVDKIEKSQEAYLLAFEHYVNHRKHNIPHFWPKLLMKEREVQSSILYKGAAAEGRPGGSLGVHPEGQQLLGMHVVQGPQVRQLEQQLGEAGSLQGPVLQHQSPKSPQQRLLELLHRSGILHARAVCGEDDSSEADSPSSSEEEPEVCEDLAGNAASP
Chain of guinea pig Sigma Receptor, Non-selective Binding, SIGMAR1 (gene 100135589) (Q60492 whole entry, looked up): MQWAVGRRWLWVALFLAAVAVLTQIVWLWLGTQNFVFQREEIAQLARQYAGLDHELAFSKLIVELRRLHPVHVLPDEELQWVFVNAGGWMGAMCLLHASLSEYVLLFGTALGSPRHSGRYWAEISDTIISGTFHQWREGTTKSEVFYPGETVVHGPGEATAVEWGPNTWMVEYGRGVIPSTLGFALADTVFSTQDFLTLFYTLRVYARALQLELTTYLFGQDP
Chain of Peroxisome proliferator-activated receptor gamma (Homo sapiens) (P37231 whole entry, looked up): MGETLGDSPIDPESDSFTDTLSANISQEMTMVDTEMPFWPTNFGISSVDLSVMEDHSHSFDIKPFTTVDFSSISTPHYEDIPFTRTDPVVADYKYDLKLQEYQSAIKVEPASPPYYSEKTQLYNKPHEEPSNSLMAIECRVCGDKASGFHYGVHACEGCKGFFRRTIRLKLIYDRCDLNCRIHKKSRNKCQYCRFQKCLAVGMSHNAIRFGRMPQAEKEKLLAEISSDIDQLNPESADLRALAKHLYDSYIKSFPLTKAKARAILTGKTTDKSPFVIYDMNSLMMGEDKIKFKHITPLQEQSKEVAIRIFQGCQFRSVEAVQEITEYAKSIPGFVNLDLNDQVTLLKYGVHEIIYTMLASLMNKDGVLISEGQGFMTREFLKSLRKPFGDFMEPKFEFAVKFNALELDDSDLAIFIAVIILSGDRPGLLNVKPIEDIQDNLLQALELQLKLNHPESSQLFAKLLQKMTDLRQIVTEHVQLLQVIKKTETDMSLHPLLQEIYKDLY
Chain of rat Androgen Receptor (AR), Ar (gene 24208) (P15207 whole entry, looked up): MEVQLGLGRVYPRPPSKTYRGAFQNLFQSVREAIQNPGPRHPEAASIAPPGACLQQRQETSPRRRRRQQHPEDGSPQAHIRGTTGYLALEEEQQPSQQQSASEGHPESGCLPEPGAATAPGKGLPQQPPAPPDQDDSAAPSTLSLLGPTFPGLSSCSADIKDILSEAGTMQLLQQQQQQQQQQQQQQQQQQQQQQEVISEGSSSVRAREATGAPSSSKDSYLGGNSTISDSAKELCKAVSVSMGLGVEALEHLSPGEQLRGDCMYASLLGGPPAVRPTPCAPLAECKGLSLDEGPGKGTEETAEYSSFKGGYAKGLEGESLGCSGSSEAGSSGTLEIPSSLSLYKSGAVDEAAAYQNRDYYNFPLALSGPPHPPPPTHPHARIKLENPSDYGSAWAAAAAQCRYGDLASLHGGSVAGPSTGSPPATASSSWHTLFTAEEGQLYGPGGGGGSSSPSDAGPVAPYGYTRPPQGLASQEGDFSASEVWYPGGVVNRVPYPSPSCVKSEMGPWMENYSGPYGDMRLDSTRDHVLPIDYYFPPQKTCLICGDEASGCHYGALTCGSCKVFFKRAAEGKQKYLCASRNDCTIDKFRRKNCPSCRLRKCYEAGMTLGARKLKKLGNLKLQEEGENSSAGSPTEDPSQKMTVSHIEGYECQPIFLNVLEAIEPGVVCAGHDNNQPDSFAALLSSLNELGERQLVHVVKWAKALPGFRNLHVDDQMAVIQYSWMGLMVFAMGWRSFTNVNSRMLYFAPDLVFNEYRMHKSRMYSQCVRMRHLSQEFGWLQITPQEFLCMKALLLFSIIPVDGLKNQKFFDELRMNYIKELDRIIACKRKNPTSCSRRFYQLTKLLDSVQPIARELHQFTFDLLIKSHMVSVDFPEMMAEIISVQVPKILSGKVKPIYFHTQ
Chain of human Peroxisome Proliferator-activated Receptor alpha (PPARa), PPARA (gene 5465) (Q07869 whole entry, looked up): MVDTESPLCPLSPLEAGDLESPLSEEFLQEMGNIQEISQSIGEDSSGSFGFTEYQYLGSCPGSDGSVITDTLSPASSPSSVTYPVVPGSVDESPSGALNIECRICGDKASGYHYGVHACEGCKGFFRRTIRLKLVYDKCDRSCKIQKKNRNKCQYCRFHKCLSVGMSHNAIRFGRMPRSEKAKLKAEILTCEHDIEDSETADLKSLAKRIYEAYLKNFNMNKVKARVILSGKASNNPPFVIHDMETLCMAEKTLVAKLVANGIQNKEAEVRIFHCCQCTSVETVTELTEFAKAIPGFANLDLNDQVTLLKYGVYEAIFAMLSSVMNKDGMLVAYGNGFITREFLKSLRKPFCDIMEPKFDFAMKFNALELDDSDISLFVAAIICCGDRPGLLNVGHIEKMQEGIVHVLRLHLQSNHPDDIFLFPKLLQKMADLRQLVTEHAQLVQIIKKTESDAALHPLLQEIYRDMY
Chain of Nuclear receptor subfamily 1 group I member 2 (Homo sapiens) (O75469 whole entry, looked up): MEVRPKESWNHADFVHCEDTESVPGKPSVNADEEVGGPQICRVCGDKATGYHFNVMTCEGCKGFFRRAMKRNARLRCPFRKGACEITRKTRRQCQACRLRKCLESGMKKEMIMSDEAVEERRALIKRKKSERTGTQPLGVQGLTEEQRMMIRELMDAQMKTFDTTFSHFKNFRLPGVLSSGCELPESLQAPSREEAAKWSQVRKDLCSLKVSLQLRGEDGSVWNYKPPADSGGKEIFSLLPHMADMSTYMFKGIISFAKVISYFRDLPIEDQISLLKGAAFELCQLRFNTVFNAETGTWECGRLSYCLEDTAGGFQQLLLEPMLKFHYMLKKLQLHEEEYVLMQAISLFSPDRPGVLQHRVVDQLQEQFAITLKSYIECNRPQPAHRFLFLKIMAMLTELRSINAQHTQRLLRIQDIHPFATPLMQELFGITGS

As for `O=C1c2ccccc2C(=O)N1SC(Cl)(Cl)Cl`, the molecule was classed as inactive in assay [1].

As to `O=[N+]([O-])/N=C1\NCCN1Cc1ccc(Cl)nc1`, the result in [2], in assay [3] and in assay [1] was inactive.

As to `CCCN(CCOc1c(Cl)cc(Cl)cc1Cl)C(=O)n1ccnc1`, the result in assay [4] and in [1] was inactive. Further, the AC50 in assay [2] was 6.39 µM (active); in assay [5], 8.36 µM (active); in assay [6], 8.65 µM (active); in assay [7], 6.57 µM (active).

Consider `CC1(c2ccc(Oc3ccccc3)cc2)OC(=O)N(Nc2ccccc2)C1=O` (centres undefined), for which the result in assay [1] was inactive.

In the case of `O=[N+]([O-])c1c(Cl)c(Cl)c(Cl)c(Cl)c1Cl`, the call in [2] and in [3] was inactive. For the same molecule, the AC50 in assay [1] is 38.1 µM (active).

As for `CC(C)(C)C(O)/C(=C\c1ccc(Cl)cc1Cl)n1cncn1` (centres undefined), the results for the AC50 in assay [4], in assay [8] and in assay [5] were 0.667 µM (active), 0.281 µM (active) and 1.25 µM (active), respectively. The molecule was classed as inactive in assay [1].

On to `CC(C)OC(=O)Nc1cccc(Cl)c1`, for which, in [7], the molecule was called inactive.

On to `COP(=S)(OC)Oc1ccc(SC)c(C)c1`, for which the result in [4] was inactive. Moreover, the AC50 in assay [5] is 11.2 µM (active).

With `O=C(O)COc1ccc(Cl)cc1Cl`, in [5], the call was inactive.

`CC(C)(C)C(O)C(Oc1ccc(Cl)cc1)n1cncn1` (centres undefined): the call in [9], in assay [4], in [2] and in assay [1] was inactive. In addition, the AC50 in assay [8] was 25 µM (active); in assay [7] it was 1.08 µM (active) and 1.75 µM (active) and 869 nM (active).

With `COc1cc(OC)nc(NC(=O)NS(=O)(=O)c2cc(NC=O)ccc2C(=O)N(C)C)n1`, the outcome in assay [2] was inactive.

Consider `Oc1cc(Cl)ccc1Oc1ccc(Cl)cc1Cl`, for which the AC50 in [7] was 25.5 µM (active) and 25 µM (active). In addition, in assay [1], the AC50 was 11.6 µM (active) and 16.2 µM (active) and 6.67 µM (active); the molecule was classed as inactive.

For `O=C(O)C(F)(F)C(F)(F)C(F)(F)C(F)(F)C(F)(F)C(F)(F)C(F)(F)F`, the molecule was classed as inactive in assay [9] and in assay [4].
